{"source": "PubChem BioAssay AID777", "about": "(Sanford-Burnham Center for Chemical Genomics, 2007)", "note": "In all, about 96,000 compounds went through this assay and about 19,000 (20%) were called active. Only a sample is shown. Values without a mark were called inactive.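 Rule for the calls: active = blocking of liver enzyme CYP2C9 beyond about 50% at 5 µM (limit read from the data); inactive = the rest.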", "data": [{"target": "Cytochrome P450 2C9 (Homo sapiens) (UniProt P11712)", "sequence (P11712 whole entry, looked up)": "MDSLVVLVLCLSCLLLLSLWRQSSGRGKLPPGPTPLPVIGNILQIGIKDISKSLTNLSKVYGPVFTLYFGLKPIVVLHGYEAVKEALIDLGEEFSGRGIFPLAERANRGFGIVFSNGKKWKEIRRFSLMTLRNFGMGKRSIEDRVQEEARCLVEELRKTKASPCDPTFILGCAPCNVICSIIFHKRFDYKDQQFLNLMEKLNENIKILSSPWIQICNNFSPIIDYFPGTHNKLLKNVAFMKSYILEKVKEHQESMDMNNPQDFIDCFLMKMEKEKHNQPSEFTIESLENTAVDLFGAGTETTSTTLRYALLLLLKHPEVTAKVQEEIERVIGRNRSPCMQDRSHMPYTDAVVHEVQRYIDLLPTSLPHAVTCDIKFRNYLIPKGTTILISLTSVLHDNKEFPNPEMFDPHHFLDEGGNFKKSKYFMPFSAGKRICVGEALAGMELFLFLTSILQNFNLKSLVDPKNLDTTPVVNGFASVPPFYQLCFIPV", "experiment": "blockers of cytochrome P450 2C9 activity – biochemical, luminescence, ADME assay, primary screen (AID 777)", "settings": "CYP2C9 Supersomes, luciferin-H conversion, at 5 µM, hits give high values", "values": [{"smiles": "O=C(NCCCN1CCN(Cc2ccccc2)CC1)C1CCN(S(=O)(=O)N2CCCC2)CC1", "inhibition": "1.8%"}, {"smiles": "N#Cc1ccccc1-n1c(N)c(C(=O)N2CCCC2)sc1=S", "inhibition": "69.3% (active)"}, {"smiles": "Cc1nnc(SCC(=O)N(C(C)C)C(C)C)nc1C", "inhibition": "-18.5%"}, {"smiles": "CCOc1ccc(C(=O)Nc2ccncc2)cc1", "inhibition": "94.8% (active)"}, {"smiles": "Cc1sc(NC(=O)C2C3CCC(O3)C2C(=O)O)c(C(=O)OC(C)C)c1-c1ccc(Cl)cc1", "note": "(stereo not drawn)", "inhibition": "9.3%"}, {"smiles": "O=C(NCc1cccs1)C1CCN(S(=O)(=O)c2ccc3c(c2)OCCO3)CC1", "inhibition": "-174%"}, {"smiles": "CN1/C(=C\\C(=O)c2oc3ccccc3c2N)C(C)(C)c2ccccc21", "inhibition": "47.6%"}, {"smiles": "CC(C)COC(=O)c1ccc(NC(=O)C2C3C=CC(C3)C2C(=O)O)cc1", "note": "(stereo not drawn)", "inhibition": "29.9%"}, {"smiles": "C=CCn1c(SCC(=O)NCc2ccccc2)nnc1-c1cc(Br)ccc1O", "inhibition": "97.5% (active)"}, {"smiles": "Cc1cc(C(C)(C)C)oc1C(=O)N(CC(=O)NC1CCCC1)Cc1ccc(Cl)cc1", "inhibition": "-11.5%"}, {"smiles": "Cn1c(C(=O)NCCN2CCc3ccccc3C2)cc2c(=O)[nH]c3ccccc3c21", "inhibition": "20%"}, {"smiles": "COC(=O)c1ccc(C2NC(=O)NC(C)=C2C(=O)N(C)C)cc1", "note": "(stereo not drawn)", "inhibition": "-16.8%"}, {"smiles": "Cc1nn(C)cc1/C=C1\\CCC/C(=C\\c2cn(C)nc2C)C1=O", "inhibition": "-46.5%"}, {"smiles": "CC1(C)CC(CC(=O)O)C(=O)O1", "note": "(stereo not drawn)", "inhibition": "4.1%"}, {"smiles": "COc1ccc2c(c1)OC(O)(C(F)(F)C(F)F)CC2=O", "note": "(stereo not drawn)", "inhibition": "78.5% (active)"}, {"smiles": "O=C(CSC1=Nc2ccccc2C2=NC(c3ccccc3)C(=O)N12)NCC1CCCO1", "note": "(stereo not drawn)", "inhibition": "39.3%"}, {"smiles": "CC12CN(Cc3ccccc3)CC(C)(CN(Cc3ccccc3)C1)C2=NO", "inhibition": "-1.5%"}, {"smiles": "O=C(Nc1nnc(SCc2ccc(Cl)cc2Cl)s1)C1COc2ccccc2O1", "note": "(stereo not drawn)", "inhibition": "67.2% (active)"}, {"smiles": "CCS(=O)(=O)c1ccc2oc(SCC(=O)N3c4ccccc4CC3C)nc2c1", "note": "(stereo not drawn)", "inhibition": "46.1%"}, {"smiles": "COc1ccc(NC(=O)C2CCCN(S(=O)(=O)c3cccc4cccnc34)C2)cc1", "note": "(stereo not drawn)", "inhibition": "-49.2%"}, {"smiles": "Cn1c(SCC(=O)N2CCOCC2)nnc1-c1ccc(NC(=O)c2ccccc2F)cc1", "inhibition": "13%"}, {"smiles": "COc1ccccc1NS(=O)(=O)N(C)C", "inhibition": "-23%"}, {"smiles": "CCSc1ccccc1C(=O)NCc1ccc(OC)cc1", "inhibition": "53.8% (active)"}, {"smiles": "O=C(Cn1cnc2c(nnn2-c2ccccc2)c1=O)N1CCC(Cc2ccccc2)CC1", "inhibition": "-30.4%"}, {"smiles": "CCOc1ccc(N(CC(=O)OC)S(=O)(=O)c2c(C)noc2C)cc1", "inhibition": "24.4%"}, {"smiles": "O=C(Nc1ccccc1)c1ccc2c(c1)OCO2", "inhibition": "9.7%"}, {"smiles": "CN(C)c1ccc(-n2cccc2/C=C2/SC(=Nc3ccc(F)cc3)NC2=O)cc1", "inhibition": "5.1%"}, {"smiles": "O=C(NC1CCCCC1)n1c(=O)oc2cc(S(=O)(=O)N3CCCCC3)ccc21", "inhibition": "-56.7%"}]}]}
